# The whole screen tested about 69,000 compounds, of which about 8,600 (12%) showed an effect of 50% or more. For the sample, strong results were picked, then their nearest neighbours and some compounds at random.
# Test system: Plasmodium berghei
# Assay: Screen against P. berghei liver stage (PbLuc), transformed with Luciferase, at 10uM
# Assay type: functional, HepG2
# Settings: tested at 10 uM
row,SMILES,INHIBITION [%]
1,Cc1cc(N(C)Cc2snnc2C)nc(-c2cccnc2)n1,-26.2
2,c1ccc(CN2CCc3ncnc(C4CCOC4)c3CC2)nc1 (stereo not given),33
3,OC(COCc1ccco1)CSc1nnc2ccccn12 (stereo not given),14.8
4,CCc1nnc(C(C)N2CCCN(C(=O)OCC(C)C)CC2)o1 (stereo not given),36.5
5,COCCOc1ccc(CNC2CCc3ncnn3C2)cc1OC (stereo not given),49.5
6,COc1cccc(CN2CCC3(CC2)CCN(c2ncc(F)cn2)C3)c1,40.8
7,O=C(c1cc(C2CC2)nc2onc(-c3ccccc3)c12)N1CCOCC1,51.7
8,CNC(=O)c1cccnc1N1CCC(OCc2ccccc2)CC1,6.11
9,CC(C)NC(=O)Nc1ccc(CNCc2cccc(C#N)c2)cc1,43.7
10,Cc1cc(CN2CCc3nc(C(C)C)nc(O)c3CC2)c(C)s1,62.9
11,CCc1nc(CN(C)C2CCN(Cc3nc(C4CC4)no3)C2)no1 (stereo not given),-31.6
12,Cc1noc(C)c1C[S+]([O-])Cc1cn2cccc(C)c2n1 (stereo not given),-41.7
13,O=C(NCc1ccc2c(c1)CCCO2)C1CNCCO1 (stereo not given),12.9
14,COC(=O)C1CCN(C(=O)c2nnc3ccc(C)cc3n2)CC1,49.9
15,Cc1nc(CN2C(=O)COC3(CCN(Cc4ccsc4)CC3)C2C)cs1 (stereo not given),38.2
16,CS(=O)(=O)Cc1nc(CN2CCc3ccccc3CC2)cs1,56.5
17,CCC(NC(=O)c1nn(C)cc1C(=O)O)c1ccc(C)cc1C (stereo not given),32.3
18,Cc1ccc(C(CNCc2cccc3c2OCO3)N2CCOCC2)o1 (stereo not given),29.4
19,COCCN1CCCc2sc(C(=O)NCC3CCCO3)nc21 (stereo not given),-50.8
20,CS(=O)(=O)CCCNCc1c(Cl)cccc1N1CCCC1,26.4
21,O=C(CN1CCC(c2ccccc2)C1)NC(=O)NCC(F)(F)F (stereo not given),36.65
22,COc1ccc(C(=O)N2CCCC(CNS(C)(=O)=O)C2)cc1F (stereo not given),11.6
23,COCc1cccc(NC(=O)NCCCN(C)S(C)(=O)=O)c1,-10.8
24,Cc1nnc(N2CCc3cnc(C(C)C)nc3C2)c(C#N)c1C,6.72

row,SMILES,INHIBITION [%]
1,CC(C)[C@@H](C)NC1CCN(c2ccc(-n3ccnc3)cc2)CC1,16.6
2,CCc1ncc2c(n1)CN(Cc1cnc(C)cn1)CC2,25.2
3,CC(CCN1CCC(n2cc(CCO)nn2)CC1)c1ccccc1 (stereo not given),24.9
4,O=C(NCCCN1CCOCC1)c1cc(-c2ccco2)[nH]n1,-26.5
5,CN(C)C(=O)CO[C@H]1CN(Cc2nccs2)[C@@H]2COC[C@H]12,0.71
6,O=S(=O)(NCc1cn2ccccc2n1)N1CCOCC1,-38.6
7,O=C(c1ccc(F)cc1)N1C[C@H]2CCC[C@@]2(COCc2ccncc2)C1,16.8
8,CC(C)c1nn(C)c(N(C)C)c1CNC1CCc2cc(F)ccc21 (stereo not given),-25.3
9,Cc1nc(CN2CCC23CCN(C(=O)c2ccco2)CC3)cs1,60.2
10,CC(C)n1cc(CN(Cc2ccsc2)CC2CCCO2)cn1 (stereo not given),12.9
11,COc1cccc(CC(=O)N2CCCC(n3nc(C)cc3C)C2)c1 (stereo not given),5.03
12,Cc1nc2c(c(NC3CCN(Cc4ccccc4)CC3)n1)CCNCC2,-4.28
13,Cc1cc(CN2CCc3nc(N4CCOCC4)nc(O)c3CC2)c(C)s1,90.7
14,Fc1ccc(CN2CCOCC3(CCN(Cc4nccs4)C3)C2)cc1 (stereo not given),7.24
15,COc1ccc(C)cc1CC(=O)NC(CC(=O)O)c1ccc(F)cc1 (stereo not given),58.3
16,CC(=O)N[C@@H]1Cc2ccccc2[C@H]1Nc1ccncn1,67.5
17,Cc1noc(CNC(=O)CN(C)c2nc3ccccc3s2)n1,-4.01
18,Cc1cc(C)n(NC(=O)c2ccccc2F)c(=O)c1,47.1
19,Cc1nn(-c2ccccc2)cc1C(=O)N1CCCC(n2ccnc2)C1 (stereo not given),-3.2
20,CC(C)OCCN1CCN(c2ccc(CN(C)C)cn2)CC1,25.4
21,CC(C)Cc1nc(CN2CCCC2Cn2cncn2)no1 (stereo not given),9.85
22,Clc1cccc(-n2cnnn2)c1N1CCOCC1,1.86
23,CCc1noc(CN(CC)Cc2cc3ccc(F)cc3[nH]c2=O)n1,-52.7
24,Cn1c(CN2CCOC(CCc3ccncn3)C2)nc2ccccc21 (stereo not given),38.8

row,SMILES,INHIBITION [%]
1,Cc1cc(NCC2CCN(c3ccccc3)C2)n2ncnc2n1 (stereo not given),78.9
2,c1cc(CNc2nnc(Cc3ccsc3)o2)cs1,-86.6
3,CNC(=O)C1(Cc2cc(C(C)C)no2)CCN(Cc2ccccn2)C1 (stereo not given),11.9
4,Cc1cnc(N2CCCn3c(nnc3CN(C)C(C)C)C2)nc1,-19.2
5,CC(OCC1CC1)C(=O)Nc1cccc(C(=O)Nc2ccncc2)c1 (stereo not given),82.4
6,Cc1cc(NC(C)c2nncn2C2CCCC2)n2nc(C)c(C)c2n1 (stereo not given),32.1
7,Nc1ncnc2[nH]c(N3CCCCC3)nc12,4.12
8,O=c1ccc(-n2ccnc2)nn1CCNS(=O)(=O)c1ccc(F)c(Cl)c1,-1.99
9,CO[C@@H]1CC[C@H]2[C@H]1OCCN2C(=O)c1ccc(C)nc1,67
10,CC(=O)N1CCCC1c1cc(N2CCN(CC(C)(C)C)CC2)cc(C)n1 (stereo not given),51.5
11,CCN(CC)c1ccc(NS(=O)(=O)c2cnn(C)c2)cn1,0.139
12,CCN(C)C(=O)c1ccc(N2CCC(Oc3cccc(F)c3)CC2)nc1,61
13,Cc1nc(CN2CCCN(C(=O)COCC3CC3)CC2)cs1,43.2
14,CSc1nsc(SCC(=O)c2cc3c(cc2Cl)NC(=O)C3)n1,18.4
15,CCc1cccc(NC(=O)CCC(=O)N(C)Cc2nc(C)c[nH]2)c1,12.8
16,Cc1nc(CCCNC(=O)Nc2cc(F)cc(F)c2)n[nH]1,55.5
17,CC(Cn1ccnc1)NC(=O)N1CCN(Cc2ccco2)CC1 (stereo not given),-13.65
18,Cc1cnn(CC2CCCCN2Cc2cc(C)no2)c1 (stereo not given),4.245
19,c1cnn(CCNCc2nnc(C3CC3)o2)c1,53.5
20,Cc1ccc([C@@H]2CN(S(=O)(=O)Cc3ccccc3)C[C@H]2N(C)C)cc1,55.2
21,Cc1noc([C@H]2C[C@H]3OCC[C@H]3N(C3CCC3)C2)n1,92
22,O=C(CCOc1ccccc1F)N1CCCC(n2cncn2)C1 (stereo not given),36.065

# From ChEMBL document CHEMBL4513216, “Probing the Open Global Health Chemical Diversity Library for Multistage-Active Starting Points for Next-Generation Antimalarials” (ACS Infect Dis, 2020)
